# Source: PubChem BioAssay (EPA / NIEHS)
# Activity calls are given as the source filed them. How the source made its calls: active means hit-call score of the fitted dose curve at least 0.9, where 1 is the maximum; inactive means score below 0.9.
# Experiments:
# [1] = read-out: Tumor necrosis factor receptor superfamily member 6 (Homo sapiens) (UniProt P25445); assay: LTEA_HepaRG_FAS: Life Technologies and Expression Analysis (LTEA) Assay for Fas cell surface death receptor (FAS) using HepaRG (AID 2283447); conditions: mRNA level, 48 h; actives raise or lower the signal
# In short: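 FAS transcript level was measured by TaqMan qRT-PCR against three housekeeping genes after 48 h chemical exposure. Cells were HepaRG, 0.5% DMSO vehicle, with a top concentration of 100 uM and half-log dilutions over eight points, in duplicate.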
# [2] = read-out: Fatty acid synthase (Homo sapiens) (UniProt P49327); assay: LTEA_HepaRG_FASN: Life Technologies and Expression Analysis (LTEA) Assay for Fatty Acid Synthase (FASN) using HepaRG (AID 2283448); conditions: mRNA level, 48 h; actives raise or lower the signal
# In short: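 FASN transcript measured by TaqMan qRT-PCR, normalised to three housekeeping genes, after 48 h chemical exposure of HepaRG cells. Eight-point half-log series from 100 uM in 0.5% DMSO, duplicates; gain or loss fitted against vehicle.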
# [3] = read-out: Cyclin D2 (CCND2), CCND2 (gene 894); assay: LTEA_HepaRG_CCND2: Life Technologies and Expression Analysis (LTEA) Assay for Cyclin D2 (CCND2) using HepaRG (AID 2283449); conditions: mRNA level, 48 h; actives raise or lower the signal
# In short: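 CCND2 transcript levels, quantified by qRT-PCR and normalised to three housekeeping genes, were fitted bidirectionally against 0.5% DMSO. HepaRG cultures were dosed 48 h in duplicate with an 8-point half-log series up to 100 uM.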
# [4] = read-out: Cyclin Dependent Kinase Inhibitor 1A (CDKN1A), CDKN1A (gene 1026); assay: LTEA_HepaRG_CDKN1A: Life Technologies and Expression Analysis (LTEA) Assay for Cyclin Dependent Kinase Inhibitor 1A (CDKN1A) using HepaRG (AID 2283450); conditions: mRNA level, 48 h; actives raise or lower the signal
# In short: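 Differentiated HepaRG cells in serum-free induction medium, exposed 48 h in duplicate to eight half-log concentrations up to 100 uM in 0.5% DMSO. mRNA measured by TaqMan qRT-PCR, normalized to ACTB, GAPDH, POLR2A; bidirectional fit versus DMSO.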
# [5] = read-out: Cyclin D1 (CCND1), CCND1 (gene 595); assay: LTEA_HepaRG_CCND1: Life Technologies and Expression Analysis (LTEA) Assay for Cyclin D1 (CCND1) using HepaRG (AID 2283451); conditions: mRNA level, 48 h; actives raise or lower the signal;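 on AC50: TaqMan qRT-PCR transcript level normalised to ACTB GAPDH and POLR2A housekeeping genes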
# In short: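 Differentiated HepaRG cells exposed 48 h in serum-free induction medium to eight half-log concentrations from 100 uM top, 0.5% DMSO, duplicates. CCND1 mRNA measured by Fluidigm TaqMan qRT-PCR, normalised to ACTB, GAPDH, POLR2A; bidirectional fit.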
# [6] = read-out: catalase (CAT), CAT (gene 847); assay: LTEA_HepaRG_CAT: Life Technologies and Expression Analysis (LTEA) Assay for catalase (CAT) using HepaRG (AID 2283452); conditions: mRNA level, 48 h; actives raise or lower the signal
# In short: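 Expression of CAT was quantified by TaqMan qRT-PCR with ACTB/GAPDH/POLR2A normalization after 48 h chemical exposure of HepaRG. Eight-point half-log series, top 100 uM, in 0.5% DMSO; gain or loss fitted against vehicle.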
# [7] = read-out: flavin-containing dimethylaniline monooxygenases 3 (FMO3), FMO3 (gene 2328); assay: LTEA_HepaRG_FMO3: Life Technologies and Expression Analysis (LTEA) Assay for flavin-containing dimethylaniline monooxygenases 3 (FMO3) using HepaRG (AID 2283453); conditions: mRNA level, 48 h; actives raise or lower the signal
# In short: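 FMO3 transcript quantified by TaqMan qRT-PCR against three housekeeping genes after 48 h chemical exposure of HepaRG cells. Eight-point half-log series, top 100 uM, 0.5% DMSO vehicle; phenobarbital 1mM induction control; up- or down-regulation fitted.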
# [8] = read-out: Cytochrome P450 (CYP1A1), CYP1A1 (gene 1543); assay: LTEA_HepaRG_CYP1A1: Life Technologies and Expression Analysis (LTEA) Assay for Cytochrome P450 (CYP1A1) using HepaRG (AID 2283454); conditions: mRNA level, 48 h; actives raise or lower the signal
# In short: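 Differentiated human HepaRG cells, after 48 h plating, exposed in duplicate for 48 h in serum-free induction medium to 8 half-log concentrations up to 100 uM in 0.5% DMSO. CYP1A1 mRNA by qRT-PCR, normalized to ACTB/GAPDH/POLR2A; bidirectional fit versus DMSO.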
# [9] = read-out: CFLAR gene, CFLAR (gene 8837); assay: LTEA_HepaRG_CFLAR: Life Technologies and Expression Analysis (LTEA) Assay for CFLAR gene using HepaRG (AID 2283455); conditions: mRNA level, 48 h; actives raise or lower the signal
# In short: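 Transcript level by qRT-PCR (normalized to ACTB, GAPDH and POLR2A) after 48 h chemical exposure of HepaRG cells, top concentration 100 uM with half-log steps, 0.5% DMSO vehicle, duplicates; fitted bidirectionally against DMSO baseline.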
# [10] = read-out: Forkhead box O1 (FOXO1), FOXO1 (gene 2308); assay: LTEA_HepaRG_FOXO1: Life Technologies and Expression Analysis (LTEA) Assay for Forkhead box O1 (FOXO1) using HepaRG (AID 2283456); conditions: mRNA level, 48 h; actives raise or lower the signal
# In short: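 FOXO1 transcript quantified by qRT-PCR after 48 h chemical exposure (top 100 uM, half-log steps, 0.5% DMSO) of HepaRG cells, housekeeping-normalized (ACTB/GAPDH/POLR2A). Changes fitted in both directions relative to vehicle.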
# [11] = CEETOX_H295R_TESTO: CeeTox H295R High-throughput Steroidogenesis Assay for Testosterone (TESTO) (AID 2283457); conditions: actives raise or lower the signal
# In short: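 H295R adrenal cells, passage ≤10, exposed to chemicals for 48 h. Testosterone in medium measured by MTBE extraction and HPLC-MS/MS against a 7-point standard curve. Bidirectional fit versus DMSO; MTT viability checked in the same wells.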
# [12] = read-out: growth arrest and DNA damage 45 (GADD45A), GADD45A (gene 1647); assay: LTEA_HepaRG_GADD45A: Life Technologies and Expression Analysis (LTEA) Assay for growth arrest and DNA damage 45 (GADD45A) using HepaRG (AID 2283458); conditions: mRNA level, 48 h; actives raise or lower the signal
# In short: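 GADD45A expression was measured by TaqMan qRT-PCR against three housekeeping genes (ACTB, GAPDH, POLR2A) after 48 h treatment of HepaRG cells. Eight-point half-log series up to 100 uM in 0.5% DMSO, run in duplicate.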
# [13] = read-out: Forkhead box O3 (FOXO3), FOXO3 (gene 2309); assay: LTEA_HepaRG_FOXO3: Life Technologies and Expression Analysis (LTEA) Assay for Forkhead box O3 (FOXO3) using HepaRG (AID 2283459); conditions: mRNA level, 48 h; actives raise or lower the signal
# In short: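 FOXO3 transcript measured by qRT-PCR (normalized to ACTB, GAPDH, POLR2A) after 48 h exposure of HepaRG cells in serum-free induction medium. Duplicates, eight half-log concentrations up to 100 uM, 0.5% DMSO; gain or loss fitted against DMSO.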
# [14] = read-out: ABC Transporter (ABCB1), ABCB1 (gene 5243); assay: LTEA_HepaRG_ABCB1: Life Technologies and Expression Analysis (LTEA) Assay for ABC Transporter (ABCB1) using HepaRG (AID 2283460); conditions: mRNA level, 48 h; actives raise or lower the signal
# In short: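 ABCB1 transcript level measured by TaqMan qRT-PCR against three housekeeping genes after 48 h chemical exposure of differentiated HepaRG cells. Top concentration 100 uM, half-log steps, eight points, 0.5% DMSO vehicle; bidirectional fit relative to DMSO.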
# [15] = read-out: growth arrest and DNA damage 45 (GADD45B), GADD45B (gene 4616); assay: LTEA_HepaRG_GADD45B: Life Technologies and Expression Analysis (LTEA) Assay for growth arrest and DNA damage 45 (GADD45B) using HepaRG (AID 2283461); conditions: mRNA level, 48 h; actives raise or lower the signal
# In short: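 Differentiated human HepaRG cells in serum-free induction medium exposed 48 h in duplicate to eight concentrations, top 100 uM, half-log steps, 0.5% DMSO. GADD45B mRNA by TaqMan qRT-PCR, normalized to ACTB, GAPDH, POLR2A; bidirectional fit versus DMSO.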
# [16] = read-out: ABC Transporter (ABCC3), ABCC3 (gene 8714); assay: LTEA_HepaRG_ABCC3: Life Technologies and Expression Analysis (LTEA) Assay for ABC Transporter (ABCC3) using HepaRG (AID 2283462); conditions: mRNA level, 48 h; actives raise or lower the signal
# In short: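 Differentiated human HepaRG cells exposed 48 h in serum-free induction medium, 0.5% DMSO vehicle, 8-point half-log series to 100 uM in duplicate. ABCC3 mRNA by qRT-PCR, normalised to ACTB, GAPDH, POLR2A; bidirectional fit vs DMSO.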
# [17] = read-out: ABC Transporter (ABCB11), ABCB11 (gene 8647); assay: LTEA_HepaRG_ABCB11: Life Technologies and Expression Analysis (LTEA) Assay for ABC Transporter (ABCB11) using HepaRG (AID 2283463); conditions: mRNA level, 48 h; actives raise or lower the signal
# In short: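 ABCB11 transcript levels quantified by TaqMan qRT-PCR against three housekeeping genes after 48 h chemical exposure of HepaRG cultures. Concentrations up to 100 uM in half-log steps, 0.5% DMSO vehicle; both induction and suppression scored.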
# [18] = read-out: ABC Transporter (ABCC2), ABCC2 (gene 1244); assay: LTEA_HepaRG_ABCC2: Life Technologies and Expression Analysis (LTEA) Assay for ABC Transporter (ABCC2) using HepaRG (AID 2283464); conditions: mRNA level, 48 h; actives raise or lower the signal
# In short: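 Differentiated HepaRG cells in serum-free induction medium exposed 48 h to eight half-log concentrations up to 100 uM, 0.5% DMSO, in duplicate. ABCC2 mRNA measured by qRT-PCR (TaqMan, Fluidigm), normalized to ACTB, GAPDH and POLR2A. Fitted in both directions against DMSO.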
# [19] = read-out: Broad substrate specificity ATP-binding cassette transporter ABCG2 (Homo sapiens) (UniProt Q9UNQ0); assay: LTEA_HepaRG_ABCG2: Life Technologies and Expression Analysis (LTEA) Assay for ABC Transporter (ABCG2) using HepaRG (AID 2283465); conditions: mRNA level, 48 h; actives raise or lower the signal
# In short: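 ABCG2 transcript was quantified by TaqMan qRT-PCR against three housekeeping genes in HepaRG cells. Cells were treated in duplicate for 48 h across an 8-point half-log series up to 100 uM, with 0.5% DMSO vehicle. Gain or loss versus DMSO was fit.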
# [20] = read-out: ATP-citrate lyase (ACLY), ACLY (gene 47); assay: LTEA_HepaRG_ACLY: Life Technologies and Expression Analysis (LTEA) Assay for ATP-citrate lyase (ACLY) using HepaRG (AID 2283466); conditions: mRNA level, 48 h; actives raise or lower the signal
# In short: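 ACLY mRNA quantified by qRT-PCR on Fluidigm arrays against three housekeeping genes, after 48 h chemical treatment of HepaRG cells (top concentration 100 uM, half-log steps, 0.5% DMSO vehicle). Up- or down-regulation fitted relative to DMSO.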
# Chain of Broad substrate specificity ATP-binding cassette transporter ABCG2 (Homo sapiens) (Q9UNQ0 whole entry, looked up): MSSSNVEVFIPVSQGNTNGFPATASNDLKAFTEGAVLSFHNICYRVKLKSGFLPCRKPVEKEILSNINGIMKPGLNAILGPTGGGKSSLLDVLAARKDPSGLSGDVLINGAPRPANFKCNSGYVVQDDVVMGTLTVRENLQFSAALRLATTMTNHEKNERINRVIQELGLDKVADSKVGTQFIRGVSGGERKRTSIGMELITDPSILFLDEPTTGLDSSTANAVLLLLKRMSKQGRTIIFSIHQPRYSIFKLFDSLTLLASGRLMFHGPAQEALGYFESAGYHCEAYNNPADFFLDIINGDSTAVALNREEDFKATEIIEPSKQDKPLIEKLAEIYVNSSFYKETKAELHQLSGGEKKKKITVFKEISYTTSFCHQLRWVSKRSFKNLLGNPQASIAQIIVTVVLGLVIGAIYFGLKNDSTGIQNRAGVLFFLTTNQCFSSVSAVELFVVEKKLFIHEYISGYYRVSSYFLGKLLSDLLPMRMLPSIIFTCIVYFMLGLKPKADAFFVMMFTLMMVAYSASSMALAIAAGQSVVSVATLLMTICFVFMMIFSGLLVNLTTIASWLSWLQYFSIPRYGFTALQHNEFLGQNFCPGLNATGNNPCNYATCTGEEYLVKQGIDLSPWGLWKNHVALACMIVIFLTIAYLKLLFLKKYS
# Chain of Fatty acid synthase (Homo sapiens) (P49327 whole entry, looked up): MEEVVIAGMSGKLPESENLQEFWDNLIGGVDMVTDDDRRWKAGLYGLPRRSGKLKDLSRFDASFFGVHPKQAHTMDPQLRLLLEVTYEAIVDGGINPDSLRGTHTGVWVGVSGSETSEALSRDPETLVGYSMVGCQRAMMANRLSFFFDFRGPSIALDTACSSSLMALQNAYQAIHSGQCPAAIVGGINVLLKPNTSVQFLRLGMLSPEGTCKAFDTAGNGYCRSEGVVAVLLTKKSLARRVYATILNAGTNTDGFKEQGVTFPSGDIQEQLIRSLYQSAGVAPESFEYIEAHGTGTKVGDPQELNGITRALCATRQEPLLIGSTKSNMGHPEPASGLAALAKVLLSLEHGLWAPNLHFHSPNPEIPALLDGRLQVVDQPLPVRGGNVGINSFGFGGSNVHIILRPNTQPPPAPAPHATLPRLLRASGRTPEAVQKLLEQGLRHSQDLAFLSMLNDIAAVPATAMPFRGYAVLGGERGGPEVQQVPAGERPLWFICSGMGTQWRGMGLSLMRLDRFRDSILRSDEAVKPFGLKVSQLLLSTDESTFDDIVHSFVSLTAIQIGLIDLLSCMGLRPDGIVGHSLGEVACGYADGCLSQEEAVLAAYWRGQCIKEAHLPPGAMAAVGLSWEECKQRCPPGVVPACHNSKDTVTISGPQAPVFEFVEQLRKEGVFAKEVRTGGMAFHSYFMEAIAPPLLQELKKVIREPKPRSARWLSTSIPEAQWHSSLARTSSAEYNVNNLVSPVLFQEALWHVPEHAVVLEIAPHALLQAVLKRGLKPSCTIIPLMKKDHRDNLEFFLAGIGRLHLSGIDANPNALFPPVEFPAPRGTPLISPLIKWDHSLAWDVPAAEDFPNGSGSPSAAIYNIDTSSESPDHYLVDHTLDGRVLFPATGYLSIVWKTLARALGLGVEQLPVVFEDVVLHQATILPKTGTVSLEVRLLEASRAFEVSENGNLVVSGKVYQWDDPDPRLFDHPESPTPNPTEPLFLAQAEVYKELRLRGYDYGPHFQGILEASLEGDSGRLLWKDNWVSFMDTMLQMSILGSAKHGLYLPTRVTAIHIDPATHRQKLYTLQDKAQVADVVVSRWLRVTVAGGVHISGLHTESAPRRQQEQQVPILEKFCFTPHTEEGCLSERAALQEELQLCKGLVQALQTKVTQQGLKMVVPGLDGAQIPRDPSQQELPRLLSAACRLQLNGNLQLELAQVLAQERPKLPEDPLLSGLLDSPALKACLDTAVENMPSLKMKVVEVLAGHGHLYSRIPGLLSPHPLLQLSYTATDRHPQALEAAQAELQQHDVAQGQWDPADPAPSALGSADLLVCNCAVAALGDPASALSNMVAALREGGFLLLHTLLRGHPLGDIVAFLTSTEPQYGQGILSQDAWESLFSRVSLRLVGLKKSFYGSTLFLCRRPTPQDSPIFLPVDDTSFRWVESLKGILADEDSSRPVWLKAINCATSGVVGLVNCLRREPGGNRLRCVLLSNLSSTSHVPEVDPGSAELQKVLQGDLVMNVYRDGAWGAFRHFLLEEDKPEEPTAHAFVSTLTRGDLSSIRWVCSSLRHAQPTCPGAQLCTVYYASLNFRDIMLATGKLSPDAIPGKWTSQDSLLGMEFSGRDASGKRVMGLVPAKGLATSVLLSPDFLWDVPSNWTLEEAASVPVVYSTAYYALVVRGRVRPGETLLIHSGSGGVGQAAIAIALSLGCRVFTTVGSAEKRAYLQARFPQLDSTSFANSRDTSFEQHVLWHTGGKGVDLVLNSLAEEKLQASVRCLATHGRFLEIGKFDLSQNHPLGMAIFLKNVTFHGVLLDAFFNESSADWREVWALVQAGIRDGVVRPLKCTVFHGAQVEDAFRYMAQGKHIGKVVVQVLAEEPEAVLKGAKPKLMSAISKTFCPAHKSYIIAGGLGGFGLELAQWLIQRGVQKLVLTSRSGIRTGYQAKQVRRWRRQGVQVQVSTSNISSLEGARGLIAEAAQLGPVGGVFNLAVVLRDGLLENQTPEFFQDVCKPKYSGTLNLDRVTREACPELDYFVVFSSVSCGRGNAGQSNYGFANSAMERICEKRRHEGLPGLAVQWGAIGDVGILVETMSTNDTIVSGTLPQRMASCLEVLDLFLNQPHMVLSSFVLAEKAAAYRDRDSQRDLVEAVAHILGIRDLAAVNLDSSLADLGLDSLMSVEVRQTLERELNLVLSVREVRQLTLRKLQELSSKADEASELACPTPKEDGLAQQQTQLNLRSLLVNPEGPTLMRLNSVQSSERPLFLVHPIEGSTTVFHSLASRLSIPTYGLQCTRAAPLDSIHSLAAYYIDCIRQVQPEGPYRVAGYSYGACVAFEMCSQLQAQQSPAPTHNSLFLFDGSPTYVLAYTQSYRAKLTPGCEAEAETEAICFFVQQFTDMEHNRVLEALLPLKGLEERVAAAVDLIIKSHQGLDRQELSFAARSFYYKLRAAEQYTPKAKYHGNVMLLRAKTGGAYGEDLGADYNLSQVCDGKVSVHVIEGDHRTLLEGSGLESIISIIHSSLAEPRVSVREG
smiles,measurement,setting,value
CNC(=O)ON=C(SC)C(=O)N(C)C,outcome,[1],inactive
same,outcome,[2],inactive
same,outcome,[3],inactive
same,outcome,[4],inactive
same,outcome,[5],inactive
same,outcome,[6],inactive
same,outcome,[7],inactive
same,outcome,[8],inactive
same,outcome,[9],inactive
same,outcome,[10],inactive
same,outcome,[11],inactive
same,outcome,[12],inactive
same,outcome,[13],inactive
same,outcome,[14],inactive
same,outcome,[15],inactive
same,outcome,[16],inactive
same,outcome,[17],inactive
same,outcome,[18],inactive
same,outcome,[19],inactive
same,outcome,[20],inactive
O=[N+]([O-])c1cc(C(F)(F)F)c(Cl)c([N+](=O)[O-])c1Nc1ncc(C(F)(F)F)cc1Cl,outcome,[1],inactive
same,AC50,[2],50 µM (active)
same,outcome,[3],inactive
same,outcome,[4],inactive
same,AC50,[5],14.8 µM (active)
same,AC50,[6],29.2 µM (active)
same,AC50,[7],27.7 µM (active)
same,AC50,[8],9.68 µM (active)
same,AC50,[9],40.9 µM (active)
same,outcome,[10],inactive
same,AC50,[12],33.6 µM (active)
same,AC50,[13],35.6 µM (active)
same,outcome,[14],inactive
same,outcome,[15],inactive
same,AC50,[16],13.2 µM (active)
same,AC50,[17],15.8 µM (active)
same,AC50,[18],67.9 µM (active)
same,AC50,[19],50 µM (active)
same,AC50,[20],50 µM (active)
CNC(=O)ON=C(C)SC,outcome,[1],inactive
same,outcome,[2],inactive
same,outcome,[3],inactive
same,outcome,[4],inactive
same,outcome,[5],inactive
same,outcome,[6],inactive
same,outcome,[7],inactive
same,outcome,[8],inactive
same,outcome,[9],inactive
same,outcome,[10],inactive
same,outcome,[12],inactive
same,outcome,[13],inactive
same,outcome,[14],inactive
same,outcome,[16],inactive
same,AC50,[17],16.7 µM (active)
same,outcome,[18],inactive
same,outcome,[19],inactive
same,outcome,[20],inactive
